Where “and” joins values, the source holds several entries; their conditions need not be identical. Equal entries are not always repeated. Among all 340,000 compounds or so, about 3,300 (0.97%) were called active. About 9% were inconclusive and are not listed. Calls follow the shape of the dose curve; as a rule, active = well fitted inhibition curve with a large enough effect; inconclusive = small, poorly fitted or top-dose-only effect, or effect the other way; inactive = flat fitted curve, though single readings scatter. The list shows a part of the results.
Experiment: qHTS Assay for Modulators of miRNAs and/or Inhibitors of miR-21; also: nearly all actives have a fitted effect of over 55% in size
Details: HeLa miR-21-FLuc reporter, luciferase luminescence, 48 h; actives lower the signal
Procedure, shortened: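 Using DMEM plus 10% FBS, HeLa miR-21-FLuc cells are incubated with test compounds (final up to about 40uM) for 48 hours; firefly luciferase signal is then imaged following reagent-mediated lysis.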
Potency is read from the fitted curve at half-maximal effect.

Potency, active:
Cc1cccc(NC(=O)c2cc(-c3cc(C)c(C)cc3O)n[nH]2)c1 0.736 µM, CCOC(=O)c1c(N)sc(C(=O)OCCOC)c1C 18.5 µM, O=C(O)c1cc(N/N=C/C=C/c2ccccc2[N+](=O)[O-])ccc1Cl 3.29 µM, CCOC(=O)/C=C/c1cnn(-c2ccccc2)c1 2.33 µM, CCN(CC)c1ccc(-c2nc3cnccc3n2C)cc1 3.69 µM, CCN(CC)C(=O)c1ccc(-c2cccs2)s1 6.56 µM, CCN1CCN(c2ccc(NC(=O)c3ccco3)cc2Cl)CC1 8.26 µM, Cc1[nH]c2ccccc2c1/C=N/Nc1cccc(C(=O)O)c1 7.36 µM, CCCOc1ccc(-c2csc(N)n2)cc1[N+](=O)[O-] 5.21 µM, COc1ccc(-c2cc(C(=O)c3c(N)n(C)c(=O)n(C)c3=O)c3ccccc3n2)cc1OC 4.65 µM, Cc1cc(C)n2c(Br)c(CSc3nc4ccccc4s3)nc2n1 4.14 µM, O=C(Nc1ccc(Br)cn1)c1cccc(-c2cc3ccccc3oc2=O)c1 3.69 µM, COc1ccc(OCC(=O)N/N=C(\C)c2cc3ccccc3o2)cc1 18.5 µM, CCn1c(O)c(/C=C2\C=Nc3ccccc32)sc1=Nc1ccccc1 7.36 µM, S=C(NCCc1ccccc1)NCCc1ccccc1 2.61 µM, COc1ccc(-c2cn3ccccc3n2)cc1[N+](=O)[O-] 2.33 µM, Fc1cccc(/C=N/NC(=S)Nc2ccccc2Cl)c1 4.65 µM, Cc1nc2cc(NC(=O)C3COc4ccccc4O3)ccc2s1 (stereo not given) 4.14 µM, CC1CC1C(=O)OCC(=O)Nc1ccc(N=Nc2ccccc2)cc1 (stereo not given) 1.47 µM, Cc1ccccc1-c1nnc(SCC(=O)N2CCCC2)o1 7.36 µM, CN(c1ccccc1)S(=O)(=O)c1nnc(NC(=O)c2cccs2)s1 0.117 µM, CC(=O)c1ccc(N2CCc3ccccc3C2)c([N+](=O)[O-])c1 9.27 µM, CC(=O)c1sc(NC(=O)c2ccc(C)c(C)c2)nc1C 0.585 µM, O=C(O)c1cc(N/N=C/c2cccs2)ccc1Cl 1.85 µM, CN(C(=O)c1ccco1)c1nnc(C23CC4CC(CC(C4)C2)C3)s1 8.26 µM, CCOC(=O)c1ccc(NC(=O)c2oc3ccc4c(c3c2C)C(=O)CC(C)(CC)O4)cc1 (stereo not given) 0.208 µM, Cc1cccc(-n2cnc3cc(C(=O)N4CCCCC4)ccc32)c1 9.27 µM, CNC(=O)/C(C#N)=C/c1ccc(-c2ccc(OC)cc2[N+](=O)[O-])o1 18.5 µM, Cc1ccc(Cn2cnc3nc4c(cc3c2=O)CCCC4)cc1 8.26 µM, Cc1ccc2cc(/C=N/Nc3ccc(C(=O)O)cc3)c(Cl)nc2c1 2.07 µM, COc1cc(O)sc1C=Nc1ccc(Cl)cc1 7.36 µM, Cc1cccc2c1-c1sc(C(=O)Nc3ccccc3C(N)=O)cc1CO2 0.165 µM, COc1ccc2nc(NC(=O)c3cccnc3SC)sc2c1 2.93 µM, CCSc1nnc2ccc(-c3ccc(C)cc3)nn12 16.5 µM, CCC(=O)Nc1nnc(/C=C/c2ccccc2)s1 13.1 µM, C=CCN(C(=O)c1oc2c(Cl)cc(C)cc2c1C)C1CCS(=O)(=O)C1 (stereo not given) 10.4 µM, COc1ccccc1-c1cc(C(=O)N2CCCC2)no1 1.85 µM, O=C(N/N=C1/CC2C=CCC12)c1ccco1 (stereo not given) 5.21 µM, CC1C2CC(C/C2=N/NC(=O)c2cccs2)C1(C)C (stereo not given) 5.21 µM, Cc1nn(CC(=O)Nc2ccccc2C(F)(F)F)c(=O)c2cccn12 16.5 µM, COc1cccc(C(=O)/C=C/Nc2ccc(NC(C)=O)cc2)c1 11.7 µM, CCn1ncc(/C=C/C(=O)c2ccccc2)c1C 5.21 µM, CC(C)n1c(/C=C/c2ccccc2)nc2ccccc21 6.56 µM, CN(CCC#N)C(=O)c1cc2c(s1)-c1ccccc1SC2 4.14 µM, Cc1cc(O)cc2c(=O)c3ccccc3sc12 16.5 µM, CCOc1ccc(/C=N/Nc2ccccn2)cc1OC 5.21 µM, Cc1ccc(NC(=O)Nc2ccc3c(c2)nc(C)n3C)cc1C 1.17 µM, COc1ccccc1NC(=O)c1ccc2c(c1)OCO2 3.29 µM, CCOC(=O)c1sc(=N)n(-c2ccc(OC)cc2)c1C 7.36 µM, COc1ccc(-c2nc(C#N)c(NC(C)C)o2)cc1 6.56 µM, COc1cc2c(cc1NC(=O)c1ccc3c(c1)OCO3)oc1ccccc12 7.36 µM, C/C(=N\Nc1ccc(Cl)c(C(=O)O)c1)c1ccc2c(c1)OCO2 11.7 µM, COCc1cc(C)nc2sc(C(=O)Nc3ccccc3O)c(N)c12 13.1 µM, CCCCN(C(=O)Cc1cccs1)c1nnc(-c2cccnc2)s1 14.7 µM, O=C(Nc1cc2c(cc1Br)OCCO2)c1ccco1 6.56 µM, COc1ccccc1NC(CC(=O)c1ccccc1)C(=O)OCC(=O)c1ccc(C)cc1 (stereo not given) 1.47 µM, Cc1ccc(C(=O)Cc2nnc(C)s2)cc1 4.14 µM, COc1ccc(NC(=O)CSCc2ccccc2C)cc1 7.36 µM, CCc1ccccc1OCC(=O)Nc1ccc2c(c1)OCCO2 5.21 µM, COc1ccccc1OCCCOc1ccc([N+](=O)[O-])cc1Cl 7.36 µM, CC(C)OC(=O)c1ccc2nc3ccccc3nc2c1 0.656 µM, CN(C)/N=C/c1ccc(OS(=O)(=O)c2ccccc2)cc1 3.29 µM, O=C(/C=C/c1nc2ccccc2s1)N1CCCCCC1 2.07 µM, C1=Nc2ccccc2CN1c1ccccc1 5.85 µM, CN(Cc1ccsc1)C(=O)CCc1nnc(CCCc2ccccc2)o1 11.7 µM, COc1ccc(NC(=O)CCSc2ccc(F)cc2)cc1 7.36 µM, Clc1ccccc1CSc1ncn(-c2ccccc2)n1 5.85 µM, COc1ccccc1NC(=O)Nc1nnc(C(C)C)s1 14.7 µM, Cc1ccc(C(=O)Cn2nnc3ccccc32)cc1C 1.31 µM, COc1ccc(/C(N)=N/OC(=O)Cc2cccs2)cc1 6.56 µM, O=C(NC1=NCCS1)c1ccc(C(F)(F)F)cc1 6.56 µM, COc1ccc(N=Nc2ccc(N)nc2N)cc1 2.61 µM, c1ccc(-c2cnc(-c3cccnc3)o2)cc1 13.1 µM, Cc1c(C(=O)NC2CCOC2)oc2c(F)cccc12 (stereo not given) 5.85 µM, CCC(=O)c1ccc(OCc2ccc(C(=O)OC)cc2)cc1 0.261 µM, O=C(Nc1ccccc1F)c1cc2nc(C(F)F)cc(C(F)F)n2n1 18.5 µM, Cc1ccnc(Nc2nc(-c3ccc(O)c(O)c3)cs2)c1 4.65 µM, CC(=O)NCCC1CCCCN1C(=O)c1cc(COc2cc(C)ccc2C)on1 (stereo not given) 7.36 µM, O=C(Nc1ccc2oc(-c3ccc4ccccc4c3)nc2c1)c1cccs1 1.04 µM, Cc1c(-c2nc(-c3ccc(C(F)(F)F)cc3)no2)n(C)oc1=O 0.293 µM, O=C(Nc1ccccc1Br)c1cc(=O)c2ccccc2o1 2.07 µM, O=C(CSc1ccc(-c2ccccc2)nn1)Nc1ccc2c(c1)OCCO2 8.26 µM, CC(C)C(=O)Nc1nc2c(s1)CC(C(C)(C)C)CC2 (stereo not given) 2.07 µM, Cc1ccc(SCC(=O)Nc2ccc3c(c2)OCCO3)cc1 1.65 µM, Clc1ccc(-c2cnc(Oc3ccccc3)nc2)cc1 2.07 µM, Cc1nc(-c2ccc3c(c2)CCC(=O)N3)cs1 14.7 µM, CN1CCC(Oc2ccc(Sc3ccccc3)cc2)CC1 5.21 µM, COc1ccc(CN(C(=O)c2cc3ccccc3oc2=O)C2CCS(=O)(=O)C2)cc1OC (stereo not given) 5.85 µM and 13.1 µM, O=c1cc(CNc2ccc(Br)cc2)nc2sccn12 18.5 µM, O=C(Cc1noc2ccccc12)Nc1ccc(Cl)cc1 14.7 µM, CCN(CC)C(=O)CCCOc1ccc(Cl)cc1Cl 14.7 µM, CCOC(=O)COc1ccccc1C1Nc2ccccc2C(=O)N1c1cccc(Cl)c1 (stereo not given) 5.85 µM, c1ccc(Nc2nc(-c3cccs3)cs2)nc1 0.293 µM, O=C(Nc1nc(-c2cccs2)cs1)C1=COCCO1 2.33 µM, CCCCSc1ncc(C(=O)OCC)c(N)n1 1.31 µM, CC(C)(C)c1ccc(SCCc2cccnc2)cc1 8.26 µM, CCOc1ccc(Nc2nc(-c3cccnc3)cs2)cc1 0.585 µM, COc1ccc(OCc2cc(C(=O)N3CCSCC3)no2)c(Cl)c1 4.65 µM, C(=N\Nc1ccccn1)/c1ccc(N2CCOCC2)cc1 1.85 µM, Oc1ccc(-c2csc(Nc3ccccn3)n2)cc1O 2.61 µM, Cn1nnc(NC(=O)c2ccc3ccccc3c2)n1 14.7 µM, Cc1c(C(=O)NNC(=S)Nc2cccc(Cl)c2)nnn1-c1ccccc1 16.5 µM, CCOc1ccc(/C=N/NC(=O)c2ccoc2C)cc1OC 7.36 µM, O=C(c1cc2ccccc2oc1=O)N1CCOCC1 16.5 µM, O=C(NCc1ccco1)c1cc(-c2cccs2)on1 5.85 µM, CC1=C(C)CC(C(=O)NCC(=O)c2ccccc2)C(C(=O)O)C1 (stereo not given) 4.14 µM, COc1cc(N/N=C/c2ccc(N(C)C)cc2)ncn1 0.208 µM, COc1ccc(C(=O)NCCc2c[nH]c3ccccc23)cc1 3.29 µM, COc1cccc2oc3cc(C#Cc4ccccn4)ccc3c(=O)c12 2.93 µM, O=C(Nc1ccc2oc(-c3ccc4ccccc4c3)nc2c1)c1cc(Br)ccc1Cl 16.5 µM

From PubChem BioAssay AID2289 (National Center for Advancing Translational Sciences (NCATS), 2010)
